# Assay outcomes: PubChem BioAssay, The Scripps Research Institute Molecular Screening Center
# FBW7 act: human FBW7 E3 ligase activation, primary screen; Q969H0; normalized activity (activation), % at 26.1 µM; AlphaScreen FBW7–phospho-cyclin E peptide binding, activator screen; AID 1259310; actives 0.13% (n = 650,000); in the data active means normalized activity above about 1.9%;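 further: purified mutant Fbw7 with reduced substrate affinity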
# TEAD-YAP block: TEAD-YAP interaction inhibition; HEK-TIYL cells, TEAD-Gal4/YAP UAS-luciferase luminescence; inhibition, % at 9.12 µM; AID 1259422; actives 1.4% (n = 640,000); in the data active means inhibition above about 32%;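 further: 0% = median of test compound wells and 100% = reference inhibitor wells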
# GPR151 ag: activates the human receptor GPR151. PathHunter beta-arrestin GPR151 cells, luminescence. activation, % at 11.2 µM. AID 1508602. actives 1% (n = 650,000). Q8TDV0; in the data active means activation above about 4.9%;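 further: 0% = median of compound wells and 100% = cells with positive control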
# MITF primary: blocks human microphthalmia-associated transcription factor | O75030 | AlphaScreen MITF homodimerization, bead proximity signal | inhibition, % at 2.6 µM | actives 0.91% (n = 650,000); in the data active means inhibition above about 50%;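 further: 0% = vehicle wells with protein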
# Target sequence (O75030 whole entry, looked up): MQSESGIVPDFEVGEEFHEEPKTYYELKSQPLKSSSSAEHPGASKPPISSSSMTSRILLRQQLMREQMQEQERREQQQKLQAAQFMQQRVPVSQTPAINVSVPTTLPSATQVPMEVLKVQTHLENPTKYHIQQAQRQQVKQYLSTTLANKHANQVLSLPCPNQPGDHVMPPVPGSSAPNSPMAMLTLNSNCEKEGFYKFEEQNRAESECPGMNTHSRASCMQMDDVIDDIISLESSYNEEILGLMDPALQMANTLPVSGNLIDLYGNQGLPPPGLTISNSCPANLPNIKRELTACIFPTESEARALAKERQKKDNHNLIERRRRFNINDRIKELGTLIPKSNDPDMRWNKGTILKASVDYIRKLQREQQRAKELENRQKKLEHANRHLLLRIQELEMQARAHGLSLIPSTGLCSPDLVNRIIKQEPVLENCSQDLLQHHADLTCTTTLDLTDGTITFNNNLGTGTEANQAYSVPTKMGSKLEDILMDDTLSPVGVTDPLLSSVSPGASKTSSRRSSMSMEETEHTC
# MITF confirm: confirmation of human MITF inhibitors | AlphaScreen MITF homodimerization, biotin/His-MITF beads | shares compounds with MITF primary | inhibition, % at 2.6 µM | AID 1259372 | actives 16% (n = 4,700);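 active means inhibition above a cutoff derived from the DMSO control wells, cut at about 28% in these data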;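 further: 0% = MITF dimer wells with DMSO only; inhibitors lower the bead chemiluminescence by keeping MITF from dimerizing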
# AS interf DR: optically interferes with AlphaScreen signal in dose response | shares compounds with MITF primary | AlphaScreen optical interference counterscreen, cell-free | IC50, µM | actives 6% (n = 480) | AID 1259373; call rule not given here
# AS interf ctr: AlphaScreen optical interference, counter-screen; inhibition, % at 2.6 µM; LysRS AlphaScreen counterscreen, signal interference, triplicate; actives 7.6% (n = 4,700); shares compounds with MITF primary;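 active means inhibition above a cutoff derived from the DMSO control wells, cut at about 30% in these data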
# * = called active by the depositor; . = no result given. The list is not random: actives were taken first. Their share in the collection is about 3.5%.
SMILES,FBW7 act,TEAD-YAP block,GPR151 ag,MITF primary,MITF confirm,AS interf ctr,others
Cc1ccc(C2=NS(=O)(=O)N(C)C(C(=O)NCC(C)C)=C2)cc1,0,0,2,4,.,.,
CN(Cc1ccccc1)C1CCN(Cc2ccncc2)CC1,0,4,-1,81*,3,6,
COc1ccc(NC(=O)c2sc3nc4ccc(C)cc4cc3c2N)cc1OC,0,-6,0,65*,7,21,
CC(C)Nc1ncnc2c1nnn2Cc1ccccc1Cl,0,-4,1,1,.,.,
Cc1ccc(C(=O)NCC(=O)OCC(=O)N2c3ccccc3NC(=O)C2(C)C)s1,0,1,1,-3,.,.,
COc1cc(C=O)ccc1OCc1ccc(C(=O)O)cc1,0,-7,1,-13,.,.,
CCCCOc1cccc(C(=O)Nc2ccc3c(c2)OCCO3)c1,0,-21,-1,7,.,.,
C[C@@H]1NC(=O)[C@@H]2C[C@H](NC(=O)c3ccc(F)cc3)CN2C1=O,1,-22,-1,5,.,.,
NC(=O)C1CCN(CC(=O)NCCc2ccccc2)CC1,0,3,5,57*,-4,-4,
CCOc1ccccc1NC(=O)C(CC)Sc1nc2cc(OC)c(OC)cc2c(=O)n1Cc1ccc(Cl)cc1 (stereo unspecified),0,-14,1,-14,.,.,
Cc1ccc(S(=O)(=O)N2CCN(CC(=O)Nc3cc(Cl)ccc3C)CC2)cc1C,0,3,4,53*,-10,-6,
COc1ccccc1NC(=O)CN1CCC(c2nc3ccc(C)cc3[nH]2)CC1,0,-17,0,-18,.,.,
CC1CCCC(N2CCN(Cc3ccccc3[N+](=O)[O-])CC2)C1 (stereo unspecified),0,0,0,82*,2,-2,
CCOc1cc(/C=C2\NC(=S)N(C)C2=O)cc(I)c1OC,0,3,0,3,.,.,
CC(C)(C)NC(=O)N1CCN(CCNC(=O)c2ccsc2)CC1,0,2,0,-2,.,.,
COC(=O)c1cnc(Nc2cc(Cl)ccc2OC)c2ccccc12,0,1,-1,15,.,.,
CS(=O)(=O)N1CCN(Cc2nc3ccccc3[nH]2)CC1,0,0,-1,72*,8,12,
Cc1noc(C)c1COC(=O)CN1C(=O)C2CCCCC2C1=O (stereo unspecified),0,4,-1,-3,.,.,
COc1ccc(OC)c(CN2CCN(CCCc3ccccc3)CC2)c1,0,0,1,66*,0,-3,
Cn1c(=O)c(C(=O)NCc2ccc3c(c2)OCO3)c(O)c2ccccc21,0,-1,1,-1,.,.,
O=C(Nc1ccc(F)cc1)N1CCC2(CC1)OCc1ccccc1O2,0,-2,-1,-9,.,.,
CCN(c1ccccc1)S(=O)(=O)c1ccc2[nH]cc(C(=O)NCCC(C)C)c(=O)c2c1,0,6,0,0,.,.,
COc1cccc(COC(=O)Nc2ccc(-c3cn[nH]c3)cc2N(C)CCN(C)C)c1,1,-16,-1,68*,73*,11,AS interf DR=>6.5
COc1cccc(C(=O)N2CCN(Cc3ccncc3)CC2)c1,0,-3,-1,68*,15,17,
O=S(=O)(c1ccccc1)N1CCN(Cc2cccc(Cl)c2)CC1,0,2,0,64*,8,19,
SMILES,FBW7 act,TEAD-YAP block,GPR151 ag,MITF primary,MITF confirm,AS interf ctr,others
CC(=O)C(C)Oc1cc(O)c2c(=O)cc(-c3ccccc3)oc2c1 (stereo unspecified),0,-22,0,0,.,.,
Cc1cc(C)cc(OCC(=O)Nc2cccc(C)n2)c1,0,4,0,7,.,.,
Cn1c(=O)cc(OCCCC(=O)NCC2(c3ccccc3)CCCC2)c2ccccc21,0,-1,0,-8,.,.,
COc1cc(Nc2ncnc3nc(-c4cccc(C(C)=O)c4)[nH]c23)cc(OC)c1OC,0,18,0,5,.,.,
COc1oc(-c2ccc(F)cc2)nc1C(F)(F)F,0,-1,-2,54*,9,14,
O=C(/C=C/c1ccco1)NCCCCCCNC(=O)/C=C/c1ccco1,0,-28,0,55*,69*,7,AS interf DR=>6.5
CCCS(=O)(=O)N1CCN(Cc2ccncc2)CC1,0,0,-1,62*,9,9,
Cc1cccc(Cl)c1OCCOCCNCCO,0,0,0,73*,-4,-8,
COC(=O)C1=C(C)N=C2SCCC(=O)N2C1c1ccc(Cl)cc1 (stereo unspecified),0,0,-1,-9,.,.,
O=C(Nc1ccc(N2CCOCC2)cc1)c1cccc(Nc2ccncn2)n1,0,3,0,58*,81*,2,AS interf DR=>7.6
CC(C)N1CCN(C(=O)c2ccncc2)CC1,0,1,-1,78*,-3,0,
O=C(Cn1cc2c(n1)CCCC2)N1CCN(c2ccccc2)CC1,1,3,3,61*,8,13,
O=C(Nc1ccc(O)cc1)c1ccc(-c2ccccc2)cc1,0,20,-1,-3,.,.,
COc1cc(NC(=O)c2c(C(F)(F)F)nc3c(OC)cccn23)cc(OC)c1OC,0,-2,-1,-2,.,.,
CC(C)(C)n1nnnc1C(c1cccs1)N1CCN(Cc2ccc3c(c2)OCO3)CC1 (stereo unspecified),0,4,-1,78*,15,17,
O=[N+]([O-])c1ccccc1CN1CCN(CC2CC3C=CC2C3)CC1 (stereo unspecified),0,6,0,67*,-2,-1,
Cc1ccc(-c2cnn3c(N4CCCCC4CCO)ccnc23)cc1C (stereo unspecified),0,7,0,3,.,.,
COc1ccc2c(c1)CC(c1nc3ncc(-c4ccnc(N)n4)cc3[nH]1)CO2 (stereo unspecified),0,22,-1,18,.,.,
CCC(C)NCCOCCOc1ccc(Cl)c(Cl)c1 (stereo unspecified),0,-6,1,66*,-3,-5,
O=C(Cn1ncn2cccc2c1=O)N1CCc2ccccc2C1,0,7,0,66*,67*,9,AS interf DR=>6.5
CNC(=O)c1ccccc1Nc1cc(Nc2ccc(F)cc2OC)ncc1C(F)(F)F,0,18,-1,-2,.,.,
CC1CN(CC(=O)NCc2nc(-c3ccccc3)n[nH]2)Cc2ccccc2O1 (stereo unspecified),0,6,0,1,.,.,
COc1cccc(C(=O)NC(=S)N2CCN(c3ccc([N+](=O)[O-])cc3)CC2)c1,0,2,0,72*,5,33*,
COc1ccc(C(=O)N2CCN(CC3CC=CCC3)CC2)cc1OC (stereo unspecified),0,-8,-1,32,.,.,
O=C1C(c2ccccc2F)N(CCc2ccc(Cl)cc2)C(=O)CN1C1CCCCCC1 (stereo unspecified),0,2,0,-5,.,.,
CCC(C)(C(=O)NC1CCCC1)N(Cc1ccco1)C(=O)CNC(C)=O (stereo unspecified),0,3,0,3,.,.,
FC(F)(F)c1ccccc1CN1CCN(C2CCCCC2)CC1,0,7,-1,69*,16,18,
